# Measured values taken from ChEMBL document CHEMBL1201862, “PubChem BioAssay data set” (2004).
# Out of some 57,000 sequences screened, about 4,200 (7.4%) were called active. Cut-off read from the data, not from the text of the source: active = GI50 up to about 1.1 µM and inactive = higher. The list is a sample of the results. Entries with a potency or affinity are not part of this list.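 Results reflect a 48-hour exposure of cells in 96-well plates to compound at five concentrations. GI50 is the concentration that inhibits growth by half.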
# Test system: UACC-62
# Assay: NCI tumour cell line growth inhibition, 48 h
row,Substance,GI50
1,"[Bis(aminomethyl)tetramethylenesilane]dichloropaltinum(II), CHEMBL2146205",16 µM
2,"[Bis(aminomethyl)ethylmethylsilane]tetrachloroplatinum(IV), CHEMBL2146192",2.39 µM
3,"CISPLATIN, CHEMBL11359",1.18 µM
4,"[Bis(aminomethyl)dimethylsilane]tetrachloroplatinum(IV), CHEMBL2146190",4.57 µM
5,"[Bis(aminomethyl)diethylsilane]tetrachloroplatinum(IV), CHEMBL2146203",3.93 µM
6,"[Bis(aminomethyl)pentamethylenesilane]tetrachloropaltinum(IV), CHEMBL2146204",0.935 µM
7,"cis-Bis[[(trimethylsilyl)methyl]amino]tetrachloroplatinum(IV), CHEMBL2146191",5.21 µM
8,"[Bis(aminomethyl)pentamethylenesilane]dichloropaltinum(II), CHEMBL2146202",2.72 µM
9,"[Bis(aminomethyl)dimethylsilane]dichloroplatinum (II), CHEMBL2146201",15.3 µM
10,"mu-(1,7-nanodiamine-N,N')bis-(cis-aminedichloroplatimum (II)), CHEMBL2146215",3.44 µM
11,"[Bis(aminomethyl)tetramethylenesilane]tetrachloropaltinum(IV), CHEMBL2146189",3.87 µM
